D1 antagonist – Antagonist of Human D 1 Dopamine Receptor: qHTS; activity change, negative = inhibition, % at 10 µM; AID 504652, 2011; HEK293 TREx D1 cells, calcium flux, dopamine EC80; stronger effect = lower value; 360,000 compounds, 3.2% hits; in the data active means activity change below about -30%; further: on the % scale 0 is the no-effect control and ±100 the full control effect
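Using tetracycline-induced force-coupled D1 Hek293 cells and a calcium dye, signals were followed for 180 s after compound, then for 180 s after EC80 dopamine, to detect inhibitors.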
TRHR ag – qHTS for Small Molecule Agonists and Allosteric Enhancers of Human TRH Receptor: Primary Screen for Agonists; TRHR cells, calcium flux fluo-8, FDSS agonist mode; activation, % at 2 µM; 360,000 compounds, 0.18% hits; AID 493084, 2011; Thyrotropin-releasing hormone receptor (Homo sapiens), P34981; further: 0% is about no effect
Target sequence (P34981 whole entry, looked up): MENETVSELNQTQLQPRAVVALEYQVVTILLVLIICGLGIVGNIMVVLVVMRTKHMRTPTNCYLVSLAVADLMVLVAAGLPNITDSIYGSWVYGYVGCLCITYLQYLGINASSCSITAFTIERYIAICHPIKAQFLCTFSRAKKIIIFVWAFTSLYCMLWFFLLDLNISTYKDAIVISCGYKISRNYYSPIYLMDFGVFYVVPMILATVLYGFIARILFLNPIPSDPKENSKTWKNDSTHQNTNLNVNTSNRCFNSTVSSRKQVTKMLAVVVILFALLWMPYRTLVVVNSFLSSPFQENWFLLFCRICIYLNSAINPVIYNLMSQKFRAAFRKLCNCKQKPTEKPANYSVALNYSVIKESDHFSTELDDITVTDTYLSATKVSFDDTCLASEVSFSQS
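In this calcium-flux screen, cells bearing human TRHR are dye-loaded with fluo-8, baselined for 10 cycles, then exposed to library compounds; positive kinetic calcium responses during the agonist phase mark hits, with TRH as control.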
D1 agonist – Allosteric Agonists of the Human D1 Dopamine Receptor: qHTS | activation, % at 2 µM | HEK293 T-REx D1 cells, calcium flux, agonist mode | AID 504660, 2011 | 360,000 compounds, 1% hits | D(1A) dopamine receptor (Homo sapiens), P21728; further: 0% is about no effect
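Tetracycline-induced HEK293 TREx D1 cells, force-coupled to calcium signalling, were dye-loaded with a no-wash calcium kit. Compound was pin-added after a 10 s baseline. Fluorescence was read kinetically at 1 cycle/s for 180 s, with calcium rises flagged as agonism.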
D1 PAM – Potentiators of Human D1 Dopamine Receptor: qHTS | HEK293 TREx D1 cells, calcium flux, dopamine EC20 potentiation | potentiation, % at 10 µM | AID 504651, 2011 | 360,000 compounds, 0.036% hits; in the data active means potentiation above about 30%; further: 0% is about no effect
TRHR PAM – qHTS for Small Molecule Agonists and Allosteric Enhancers of Human TRH Receptor: Primary Screen for Enhancers | TRHR cells, fluo-8 calcium fluorescence, EC20 TRH enhancement | Thyrotropin-releasing hormone receptor (Homo sapiens), P34981 | 360,000 compounds, 0.66% hits | enhancement, % at 2 µM; in the data active means enhancement above about 30%; further: 0% is about no effect
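Enhancer read-out: after compound pinning and an initial kinetic agonist-mode read, an EC20 of TRH (10 nM final) was injected and fluo-8 calcium signal (Ex 480/Em 530) followed at 1 s/cycle for 100 cycles in TRHR-expressing cells.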
* hit, by the source's call; / = not tested or not shown. A selection: hits, their analogues and other compounds. The true share with any hit is near 4.6%. Unless noted, no stated cut-off is given here; in the data, active means activation above about 30%; inactive means the rest.

SMILES	D1 antagonist	TRHR ag	D1 agonist	D1 PAM	TRHR PAM
COc1ccc(C(=O)NC2CC2)cc1OC1CCN(Cc2ccccc2O)CC1	-38.1*	-0.2	2.2	-23.4	-9.5
Cn1c(-c2c(N)n(-c3ccccc3)c3nc4ccccc4nc23)nc2ccccc21	14.0	17.0	50.5*	-0.7	1.8
N#C/C(=C\c1ccc[nH]1)Sc1nc2ccccc2s1	-15.8	-0.9	3.0	-9.9	0.8
CC(=O)c1cccc(NC(=O)C2CCN(C(=O)c3cnn(-c4ccccc4)c3-n3cccc3)CC2)c1	4.7	0.2	3.0	-1.3	-4.1
Cc1nn(CCCC(=O)NCc2ccccc2)c(=O)c2cc3sccc3n12	-32.2*	-0.2	-1.6	1.1	1.8
Cc1cc(C(=O)N2CCN(Cc3ccccc3)CC2)ccc1[N+](=O)[O-]	-20.7	-0.4	0.8	7.0	-6.4
CC1=Nc2ccccc2/C1=C\c1nc(-c2ccc(C(F)(F)F)cc2)oc1O	18.5	24.9	78.6*	-12.5	-7.8
CCCCOc1ccc(C(=O)N2CCCC2)cc1	15.1	-1.0	0.4	-2.8	1.3
N#CC1=C2SCN(C3CCCCC3)CN2C(=O)CC1c1ccc(F)cc1 (stereo unspecified)	-13.7	0.6	5.1	0.6	-0.3
Cc1c(C(=O)NCc2ccccc2Cl)sc2nc3n(c(=O)c12)CCC3	-6.5	-0.3	1.2	-4.3	-4.2
Cc1cc(NC(=O)c2cnn(-c3ccccc3)c2-n2cccc2)ccc1Br	-1.2	-2.1	9.7	-0.8	0.0
COc1ccc(NCc2cc3cc4c(cc3n(CC(=O)Nc3ccc(F)cc3F)c2=O)OCO4)cc1	-3.3	9.6	66.0*	-2.1	35.2*
O=S(=O)(c1ccc(F)cc1)N1CCN(C(=S)NCc2ccccc2)CC1	-31.4*	0.6	4.5	-4.4	5.4
Cc1ccc(NC(=O)CCN2C(=O)NC3(CCCC3)C2=O)cc1S(=O)(=O)N1CCOCC1	-92.3*	-0.2	7.8	-5.6	12.2
COCCNC(=O)CN1C(=O)COc2ccc(S(=O)(=O)N3CCOCC3)cc21	-26.4	-0.3	0.4	-1.6	5.9
CC(C)CC(C(=O)NCCc1ccccc1)N1Cc2ccccc2C1=O (stereo unspecified)	-3.7	-0.2	-1.0	3.5	-9.7
CC1=NNC(=O)/C1=C\c1cn(-c2ccccc2)nc1-c1ccc(F)cc1	-54.4*	3.2	1.5	-7.0	-18.0
CCC1(c2ccccc2)NC(=O)N(CC(=O)Nc2cc(Cl)ccc2N2CCN(C)CC2)C1=O (stereo unspecified)	-38.3*	0.6	7.9	-13.7	7.5
CCOc1ccc(-c2cc(C)n3nc(C(=O)Nc4cc(Cl)ccc4O)cc3n2)cc1	7.6	0.0	-1.6	3.9	1.2
COc1ccccc1C(=O)Nc1ccc(C(=O)N2CCCC2)cc1	-70.9*	-0.1	-2.6	-9.7	-3.7
CN(C)c1ccc(NC(=O)Cn2nnc3sc4c(c3c2=O)CCC(C(C)(C)C)C4)cc1 (stereo unspecified)	-4.0	-0.5	0.3	2.4	5.1
CN(Cc1ccccc1)C(=O)c1ccc(NC(=O)Cc2cccc(NC(=O)C3CCN(C(=O)C4CC4)CC3)c2)cc1	-21.5	-0.3	251.5*	2.5	1.0
COc1ccc(OC)c(NC(=O)CC(=O)Nc2ccc3nc4n(c(=O)c3c2)CCCCC4)c1	-12.4	-0.3	-0.2	-3.0	15.9
Cc1ccc(S(=O)(=O)N2CCOCC2)cc1C(=O)Nc1c(C)n(C)n(-c2ccccc2)c1=O	-0.8	0.7	2.2	4.0	-7.3
S=C(Nc1ccc2c(c1)OCO2)NC1CCN(Cc2ccccc2)CC1	-37.7*	0.1	9.2	-12.2	-2.1
SMILES	D1 antagonist	TRHR ag	D1 agonist	D1 PAM	TRHR PAM
CCc1nnc(NC(=O)C2=CCN(S(=O)(=O)c3ccccc3)CC2)s1	-7.8	-0.1	2.5	-3.2	-0.8
O=C(NCCCCNC(=O)c1ccc(Br)cc1)c1ccc(Br)cc1	-33.1*	0.1	-0.5	-4.8	-2.1
COc1ccc(OC)c(CNc2ccc3c(c2)CCC3)c1	6.1	0.4	6.2	0.1	34.9*
CCCn1c(=N)n(CC(O)COc2cccc(C)c2)c2ccccc21 (stereo unspecified)	-10.6	1.7	44.2*	-2.6	-0.3
O=C1C(SCCO)=C(SCCO)C(=O)c2ccccc21	-32.2*	2.4	2.3	-5.7	-0.5
COc1ccc(C(=O)C(CCC(CNC(C)(C)C)C(=O)c2ccc(OC)cc2)CNC(C)(C)C)cc1 (stereo unspecified)	-37.1*	2.2	15.8	-11.1	-9.5
N#Cc1c(SCC(=O)Nc2ccccc2C(F)(F)F)sc2c(O)cc(=O)[nH]c12	-32.7*	0.5	2.5	-9.5	1.3
O=C(NCc1ccccc1)c1nc2ccccc2s1	-38.7*	-0.1	2.6	-3.9	2.3
CCCOc1ccc(N2C(=O)CC(NCc3ccncc3)C2=O)cc1 (stereo unspecified)	-58.6*	-0.2	0.9	1.4	3.6
Cc1ccc(S(=O)(=O)n2nc(-c3ccc(Cl)cc3)nc2NCc2ccc(F)cc2)cc1	-48.0*	1.4	10.5	1.7	27.9
CCCCCOC(=O)Cn1c(=O)oc2ccccc21	-16.8	-0.2	0.0	1.9	-4.5
CCc1nnc(NS(=O)(=O)c2ccc(NC(=S)NC(=O)c3ccc(OC)cc3)cc2)s1	-31.5*	0.0	1.5	11.2	1.3
CCN(CC)C(=O)CSc1nc(O)c(Cc2ccccc2)c(=O)n1-c1ccccc1C	7.9	0.1	1.1	2.4	0.7
COc1ccc(NC(=O)c2cnn(-c3ccc(C)cc3)c2-n2cccc2)cc1Cl	-31.0*	0.8	4.5	-4.5	-1.6
CCCCCOc1ccccc1CN1C(=O)C(=O)c2cc(C)ccc21	8.2	-1.8	4.0	-2.8	-5.2
Cc1cc(Br)ccc1NC(=O)c1sc2ncn(Cc3ccccc3Cl)c(=O)c2c1C	-14.9	0.6	0.1	-2.6	0.3
S=C(NCc1ccncc1)Nc1ccccc1	/	0.2	-1.0	-4.6	6.1
Cc1c(C(=O)Nc2ccc(S(=O)(=O)N(C)C3CCN(C)CC3)cc2)oc2c(Cl)cccc12	-59.7*	0.2	58.8*	-1.9	-2.8
Cc1ccc(OCC(=O)Nc2ccc3nc(SCC(N)=O)sc3c2)cc1	-17.5	-0.2	15.4	5.5	10.7
CN(C)c1ccc(-c2cc[nH]c(=O)c2N)cc1	12.4	0.6	0.4	4.8	4.1
Nn1c(Cc2ccccc2F)nnc1SCCOc1ccc(Cl)cc1	-39.3*	-0.5	-0.1	-5.9	5.1
CN(CCc1cn[nH]c1)C(=O)CC1C(=O)NCCN1Cc1ccccc1C(F)(F)F (stereo unspecified)	-40.1*	-0.1	3.1	-0.3	-2.8
